# Source: PubChem BioAssay AID1159580 (chemical genetic matrix, 2015)
# The campaign covered roughly 5,500 compounds. About 2,000 (36%) were called active. Inconclusive results (about 18%) are left out. This is one part of the list. Values without a mark were called inactive. Rule as the data show it: active = normalized growth mostly below about 0.91 (no sharp cut-off); inconclusive = no clear call, values can overlap the other calls; inactive = mostly above about 0.92.
# Test: chemical genetic growth profiling, strain panel (AID 1159580);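 also: tested at 20 µM; growth read once vehicle control cultures reached saturation at 30 °C; 1 = growth at the plate median or of vehicle wells; lower values mean less growth of the strain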
# Conditions: S. cerevisiae deletion strains, growth OD
structure (smiles),measurement,setting,value
CC(C)(Oc1ccc(C2CC2(Cl)Cl)cc1)C(=O)O (configuration not stated),normalized growth,"locus YAL021C, strain ccr4, hits give low values",1
same,normalized growth,"locus YAL026C, strain drs2, hits give low values",1
same,normalized growth,"locus YAL030W, strain snc1, hits give low values",1
same,normalized growth,"locus YAL040C, strain CLN3, hits give low values",0.988
same,normalized growth,"locus YBL061C, strain skt5, hits give low values",0.997
same,normalized growth,"locus YBR009C, strain hhf1, hits give low values",0.995
same,normalized growth,"locus YBR023C, strain chs3, hits give low values",0.992
same,normalized growth,"locus YBR171W, strain sec66, hits give low values",0.996
same,normalized growth,"locus YBR231C, strain swc5, hits give low values",0.997
same,normalized growth,"locus YBR279W, strain paf1, hits give low values",1.02
same,normalized growth,"locus YCL011C, strain gbp2, hits give low values",1.01
same,normalized growth,"locus YCL016C, strain dcc1, hits give low values",0.992
same,normalized growth,"locus YCL061C, strain MRC1 (second series), hits give low values",0.988
same,normalized growth,"locus YCL061C, strain MRC1, hits give low values",0.99
same,normalized growth,"locus YCL069W, strain vba3, hits give low values",1.01
same,normalized growth,"locus YCR088W, strain abp1, hits give low values",0.997
same,normalized growth,"locus YDL005C, strain med2, hits give low values",0.998
same,normalized growth,"locus YDL040C, strain nat1, hits give low values",1
same,normalized growth,"locus YDR001C, strain nth1, hits give low values",1.01
same,normalized growth,"locus YDR069C, strain doa4, hits give low values",1
same,normalized growth,"locus YDR137W, strain rgp1, hits give low values",0.964
same,normalized growth,"locus YDR159W, strain sac3, hits give low values",0.997
same,normalized growth,"locus YDR195W, strain ref2",0.989
same,normalized growth,"locus YDR297W, strain sur2, hits give low values",0.998
same,normalized growth,"locus YDR334W, strain swr1, hits give low values",1
same,normalized growth,"locus YDR335W, strain msn5, hits give low values",1
same,normalized growth,"locus YDR392W, strain spt3, hits give low values",0.944
same,normalized growth,"locus YEL003W, strain gim4, hits give low values",1.02
same,normalized growth,"locus YEL037C, strain rad23, hits give low values",1.01
same,normalized growth,"locus YEL061C, strain CIN8 (second series), hits give low values",1.01
same,normalized growth,"locus YER002W, strain NOP16, hits give low values",0.962
same,normalized growth,"locus YER015W, strain faa2, hits give low values",0.994
same,normalized growth,"locus YER016W, strain bim1, hits give low values",1
same,normalized growth,"locus YER111C, strain swi4, hits give low values",0.998
same,normalized growth,"locus YER155C, strain BEM2 (second series), hits give low values",1
same,normalized growth,"locus YFR010W, strain ubp6, hits give low values",0.99
same,normalized growth,"locus YGL167C, strain pmr1, hits give low values",0.998
same,normalized growth,"locus YGL173C, strain kem1, hits give low values",1
same,normalized growth,"locus YGL227W, strain vid30, hits give low values",1
same,normalized growth,"locus YGL240W, strain doc1, hits give low values",1
same,normalized growth,"locus YGL253W, strain hxk2, hits give low values",1.01
same,normalized growth,"locus YHR013C, strain ard1, hits give low values",0.973
same,normalized growth,"locus YHR027C, strain rpn1, hits give low values",0.995
same,normalized growth,"locus YHR142W, strain chs7, hits give low values",1
same,normalized growth,"locus YJL092W, strain hpr5, hits give low values",1.01
same,normalized growth,"locus YJL095W, strain BCK1 (second series), hits give low values",0.997
same,normalized growth,"locus YJL115W, strain asf1, hits give low values",0.999
same,normalized growth,"locus YJL129C, strain trk1, hits give low values",0.987
same,normalized growth,"locus YJL154C, strain vps35, hits give low values",1.01
same,normalized growth,"locus YJL164C, strain tpk1, hits give low values",1
same,normalized growth,"locus YJL166W, strain qcr8, hits give low values",0.985
same,normalized growth,"locus YJL187C, strain SWE1, hits give low values",0.992
same,normalized growth,"locus YKL160W, strain elf1, hits give low values",0.978
same,normalized growth,"locus YKR026C, strain gcn3, hits give low values",0.997
same,normalized growth,"locus YKR091W, strain srl3, hits give low values",1
same,normalized growth,"locus YLL001W, strain dnm1, hits give low values",0.968
same,normalized growth,"locus YLL026W, hits give low values",1
same,normalized growth,"locus YLL041C, strain sdh2, hits give low values",1.01
same,normalized growth,"locus YLR027C, strain aat2, hits give low values",0.998
same,normalized growth,"locus YLR221C, strain rsa3, hits give low values",0.994
same,normalized growth,"locus YLR258W, strain gsy2, hits give low values",1
same,normalized growth,"locus YLR262C, strain YPT6 (second series), hits give low values",0.981
same,normalized growth,"locus YLR320W, strain mms22, hits give low values",0.976
same,normalized growth,"locus YLR342W, strain FKS1, hits give low values",1
same,normalized growth,"locus YLR357W, strain rsc2, hits give low values",1.01
same,normalized growth,"locus YLR370C, strain arc18, hits give low values",1
same,normalized growth,"locus YLR384C, strain iki3, hits give low values",1
same,normalized growth,"locus YML120C, strain ndi1, hits give low values",0.985
same,normalized growth,"locus YMR058W, strain fet3, hits give low values",1
same,normalized growth,"locus YMR125W, strain sto1, hits give low values",0.996
same,normalized growth,"locus YMR129W, hits give low values",0.996
same,normalized growth,"locus YMR205C, strain PFK2, hits give low values",0.973
same,normalized growth,"locus YMR231W, strain pep5, hits give low values",1
same,normalized growth,"locus YNL071W, strain lat1, hits give low values",0.998
same,normalized growth,"locus YNL153C, strain GIM3, hits give low values",1.01
same,normalized growth,"locus YNL175C, strain NOP13, hits give low values",0.98
same,normalized growth,"locus YNL197C, strain WHI3, hits give low values",1.08
same,normalized growth,"locus YNL209W, strain ssb2, hits give low values",1
same,normalized growth,"locus YNL224C, strain SQS1, hits give low values",0.99
same,normalized growth,"locus YNL248C, strain rpa49, hits give low values",1
same,normalized growth,"locus YNL322C, strain KRE1 (second series), hits give low values",0.984
same,normalized growth,"locus YNR049C, strain mso1, hits give low values",1
same,normalized growth,"locus YOR001W, strain rrp6, hits give low values",1.02
same,normalized growth,"locus YOR070C, strain gyp1, hits give low values",0.998
same,normalized growth,"locus YOR080W, strain dia2, hits give low values",0.988
same,normalized growth,"locus YOR083W, strain WHI5 (second series), hits give low values",1.01
same,normalized growth,"locus YOR083W, strain WHI5, hits give low values",0.977
same,normalized growth,"locus YOR106W, strain vam3, hits give low values",0.972
same,normalized growth,"locus YOR265W, strain rbl2, hits give low values",1
same,normalized growth,"locus YOR270C, strain vph1, hits give low values",0.99
same,normalized growth,"locus YOR290C, strain snf2, hits give low values",1.01
same,normalized growth,"locus YPL051W, strain arl3, hits give low values",0.994
same,normalized growth,"locus YPL078C, strain atp4, hits give low values",0.993
same,normalized growth,"locus YPL106C, strain sse1, hits give low values",0.951
same,normalized growth,"locus YPL240C, strain hsp82, hits give low values",1.01
same,normalized growth,"locus YPL241C, strain CIN2, hits give low values",0.984
O=[N+]([O-])c1ccc(Sc2ssc(=S)c2-c2ccccc2)nc1,normalized growth,"locus YAR019C, strain CDC15, hits give low values",0.922
same,normalized growth,"locus YBL105C, strain PKC1, hits give low values",0.946
same,normalized growth,"locus YBR135W, strain CKS1, hits give low values",0.943
same,normalized growth,"locus YBR136W, strain MEC1, hits give low values",0.952
same,normalized growth,"locus YBR160W, strain CDC28, hits give low values",0.947
same,normalized growth,"locus YDL017W, strain CDC7, hits give low values",0.954
same,normalized growth,"locus YDL028C, strain MPS1, hits give low values",0.953
same,normalized growth,"locus YDL101C, strain DUN1, hits give low values",0.961
same,normalized growth,"locus YDL108W, strain KIN28, hits give low values",0.953
same,normalized growth,"locus YDL132W, strain cdc53, hits give low values",0.956
same,normalized growth,"locus YDL214C, strain PRR2, hits give low values",0.521 (active)
same,normalized growth,"locus YDR052C, strain DBF4, hits give low values",0.968
same,normalized growth,"locus YDR054C, strain cdc34, hits give low values",0.918
same,normalized growth,"locus YDR226W, strain ADK1, hits give low values",1.01
same,normalized growth,"locus YDR477W, strain SNF1, hits give low values",0.651 (active)
same,normalized growth,"locus YER123W, strain YCK3, hits give low values",0.338 (active)
same,normalized growth,"locus YER133W, strain GLC7, hits give low values",0.512 (active)
same,normalized growth,"locus YFL009W, strain cdc4, hits give low values",0.948
same,normalized growth,"locus YFL029C, strain CAK1, hits give low values",0.922
same,normalized growth,"locus YFR003C, strain YPI1, hits give low values",0.958
same,normalized growth,"locus YFR019W, strain FAB1, hits give low values",0.546 (active)
same,normalized growth,"locus YFR028C, strain CDC14, hits give low values",0.97
same,normalized growth,"locus YGR040W, strain KSS1, hits give low values",0.673 (active)
same,normalized growth,"locus YGR052W, strain FMP48, hits give low values",0.449 (active)
same,normalized growth,"locus YGR092W, strain DBF2, hits give low values",0.617
same,normalized growth,"locus YHR030C, strain SLT2, hits give low values",0.159 (active)
same,normalized growth,"locus YHR079C, strain IRE1, hits give low values",0.247 (active)
same,normalized growth,"locus YHR082C, strain KSP1, hits give low values",0.471 (active)
same,normalized growth,"locus YHR205W, strain SCH9, hits give low values",0.782
same,normalized growth,"locus YIL147C, strain SLN1, hits give low values",0.956
same,normalized growth,"locus YJL095W, strain BCK1, hits give low values",0.175 (active)
same,normalized growth,"locus YJL128C, strain PBS2, hits give low values",1.05
same,normalized growth,"locus YJL157C, strain FAR1, hits give low values",0.485 (active)
same,normalized growth,"locus YJR016C, strain ILV3, hits give low values",0.951
same,normalized growth,"locus YJR066W, strain TOR1 (second series), hits give low values",0.312 (active)
same,normalized growth,"locus YJR066W, strain TOR1, hits give low values",0.327 (active)
same,normalized growth,"locus YKL048C, strain ELM1, hits give low values",0.843
same,normalized growth,"locus YKL067W, strain YNK1, hits give low values",0.61 (active)
same,normalized growth,"locus YKL101W, strain HSL1, hits give low values",0.791
same,normalized growth,"locus YKL193C, strain SDS22, hits give low values",0.933
same,normalized growth,"locus YKL203C, strain TOR2, hits give low values",0.674 (active)
same,normalized growth,"locus YLR113W, strain HOG1, hits give low values",0.362 (active)
same,normalized growth,"locus YLR133W, strain CKI1, hits give low values",0.626 (active)
same,normalized growth,"locus YLR403W, strain SFP1, hits give low values",0.703
same,normalized growth,"locus YML070W, strain DAK1, hits give low values",0.371 (active)
same,normalized growth,"locus YMR001C, strain CDC5, hits give low values",0.932
same,normalized growth,"locus YMR205C, strain PFK2 (second series), hits give low values",0.722 (active)
same,normalized growth,"locus YMR277W, strain FCP1, hits give low values",0.961
same,normalized growth,"locus YNL006W, strain LST8, hits give low values",0.942
same,normalized growth,"locus YNL020C, strain ARK1, hits give low values",0.624 (active)
same,normalized growth,"locus YNL161W, strain CBK1, hits give low values",0.929
same,normalized growth,"locus YNL183C, strain NPR1, hits give low values",0.256 (active)
same,normalized growth,"locus YNL207W, strain RIO2, hits give low values",0.944
same,normalized growth,"locus YNL222W, strain SSU72, hits give low values",0.934
same,normalized growth,"locus YNL307C, strain MCK1 (second series), hits give low values",0.633 (active)
same,normalized growth,"locus YOL078W, strain AVO1, hits give low values",0.928
same,normalized growth,"locus YOL136C, strain PFK27, hits give low values",0.376 (active)
same,normalized growth,"locus YOR061W, strain CKA2, hits give low values",0.664 (active)
same,normalized growth,"locus YOR119C, strain RIO1, hits give low values",0.728
same,normalized growth,"locus YOR231W, strain MKK1, hits give low values",0.229 (active)
same,normalized growth,"locus YOR329C, strain SCD5, hits give low values",0.945
same,normalized growth,"locus YPL031C, strain PHO85, hits give low values",0.57 (active)
same,normalized growth,"locus YPL153C, strain RAD53, hits give low values",0.537 (active)
same,normalized growth,"locus YPL204W, strain HRR25, hits give low values",0.422 (active)
same,normalized growth,"locus YPL209C, strain IPL1, hits give low values",0.945
same,normalized growth,"locus YPL256C, strain CLN2, hits give low values",0.3 (active)
same,normalized growth,"locus YPR025C, strain CCL1, hits give low values",0.944
same,normalized growth,"locus YPR106W, strain ISR1, hits give low values",0.999
same,normalized growth,"locus YPR111W, strain DBF20, hits give low values",0.994
same,normalized growth,"strain NNK1, hits give low values",0.956
same,normalized growth,"strain TSCII, hits give low values",0.917
